Reference: PubChem BioAssay
For part of these data: Results with a measured potency or affinity are listed apart.

test: blockers of polyQ-driven CASP3 activation – cell-based (AID 1583); conditions: polyglutamine-induced caspase-3 activation, cell assay; stronger effect = higher value;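 tested at 10 µM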

SMILES	inhibition
OCC(S)CS (stereo unspecified)	11.1%
CNC(C)[C@@H]1CC[C@@H](N)[C@@H](OC2[C@@H](N)C[C@@H](N)[C@H](OC3OC[C@](C)(O)[C@H](NC)[C@H]3O)[C@H]2O)O1 (stereo partly specified)	-0.7%
Nc1ccc(C(=O)O)c(O)c1 (tested in a mixture with another compound)	-9.55%

test: yeast 75Q aggregation reduction – 75Q-TubU reporter (AID 1593); conditions: Yeast 75Q polyglutamine aggregation reporter

SMILES	score
OCC(S)CS (stereo unspecified)	-0.34
CNC(C)[C@@H]1CC[C@@H](N)[C@@H](OC2[C@@H](N)C[C@@H](N)[C@H](OC3OC[C@](C)(O)[C@H](NC)[C@H]3O)[C@H]2O)O1 (stereo partly specified)	1.63
Nc1ccc(C(=O)O)c(O)c1 (tested in a mixture with another compound)	1.25

test: restoration of touch response, mutant HTT neurons – whole organism, C. elegans mechanosensory neurons, N-terminal huntingtin (AID 1599); conditions: C. elegans polyQ-huntingtin mechanosensory neurons, stronger effect = higher value

SMILES	rescue above control
OCC(S)CS (stereo unspecified)	28.1
CNC(C)[C@@H]1CC[C@@H](N)[C@@H](OC2[C@@H](N)C[C@@H](N)[C@H](OC3OC[C@](C)(O)[C@H](NC)[C@H]3O)[C@H]2O)O1 (stereo partly specified)	-1.8
Nc1ccc(C(=O)O)c(O)c1 (tested in a mixture with another compound)	-2.24

test: blockers of cytochrome c efflux from mitochondria – biochemical, purified mitochondria (AID 1603); conditions: stronger effect = lower value;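 note: mouse liver mitochondria challenged with calcium chloride; signal normalized to the plate average as 100%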

SMILES	cytochrome c release ratio
OCC(S)CS (stereo unspecified)	0.92
CNC(C)[C@@H]1CC[C@@H](N)[C@@H](OC2[C@@H](N)C[C@@H](N)[C@H](OC3OC[C@](C)(O)[C@H](NC)[C@H]3O)[C@H]2O)O1 (stereo partly specified)	2.33
Nc1ccc(C(=O)O)c(O)c1 (tested in a mixture with another compound)	0.96

test: polyglutamine aggregate formation blockers (AID 1604); conditions: polyglutamine-induced protein aggregation inhibition assay; stronger effect = higher value; tested at 2.5 µM

SMILES	inhibition of aggregation
OCC(S)CS (stereo unspecified)	68.7%
CNC(C)[C@@H]1CC[C@@H](N)[C@@H](OC2[C@@H](N)C[C@@H](N)[C@H](OC3OC[C@](C)(O)[C@H](NC)[C@H]3O)[C@H]2O)O1 (stereo partly specified)	66.7%
Nc1ccc(C(=O)O)c(O)c1 (tested in a mixture with another compound)	69%

test: glutamate transport activators, MN-1 cells, MN-1 cell line (AID 1612); conditions: MN-1 motor neuron cells, stronger effect = higher value;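 note: tested at 1 µM final; 0% = mean of DMSO vehicle wells on each plate; positive means more glutamate uptake than control and negative means less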

SMILES	glutamate uptake change
OCC(S)CS (stereo unspecified)	23.2%
CNC(C)[C@@H]1CC[C@@H](N)[C@@H](OC2[C@@H](N)C[C@@H](N)[C@H](OC3OC[C@](C)(O)[C@H](NC)[C@H]3O)[C@H]2O)O1 (stereo partly specified)	1.4%
Nc1ccc(C(=O)O)c(O)c1 (tested in a mixture with another compound)	-12.2%

test: 75Q-TubH aggregate inhibition, S. cerevisiae, yeast (AID 1616); conditions: S. cerevisiae 75Q-TubH polyglutamine aggregation suppression; stronger effect = higher value

SMILES	aggregation suppression score
OCC(S)CS (stereo unspecified)	-0.815
CNC(C)[C@@H]1CC[C@@H](N)[C@@H](OC2[C@@H](N)C[C@@H](N)[C@H](OC3OC[C@](C)(O)[C@H](NC)[C@H]3O)[C@H]2O)O1 (stereo partly specified)	1.62
Nc1ccc(C(=O)O)c(O)c1 (tested in a mixture with another compound)	1.1
